About 79,000 compounds went through this panel and 15% of them were active in at least one assay; those are over-represented in the sample as a whole. Calls of active or inactive are those of the source. Cut-off read from the data, not from the text of the source: active = growth inhibition above about 70%; inactive = the rest.
Legend:
[1] = NCI Yeast Anticancer Drug Screen. Data for the rad52 strain (AID 147);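 note: 0% = growth of vehicle-treated control cultures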; conditions: S. cerevisiae rad52 mutant growth inhibition, active compounds read high
Summary of the method: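 Growth of repair-deficient yeast cells was compared between compound-treated and vehicle-treated cultures to give percent inhibition.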

[2] = NCI Yeast Anticancer Drug Screen. Data for the wt1 strain (AID 149);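 note: 0% = growth of vehicle-treated wt1 cultures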; conditions: S. cerevisiae wt1 strain (SPY 50644) growth inhibition, active compounds read high
Summary of the method: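 Growth inhibition read against vehicle controls after compound exposure of the wt1 yeast strain.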

[3] = NCI Yeast Anticancer Drug Screen. Data for the rad50EPP+ strain (AID 151);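 note: 0% = growth of vehicle-treated control cultures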; conditions: S. cerevisiae rad50 mutant strain, active compounds read high
Summary of the method: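 Measured: growth inhibition of rad50EPP+ yeast. Reference: vehicle-treated controls. Screen uses strains with defined genetic alterations in DNA damage repair or cell cycle control.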

[4] = NCI Yeast Anticancer Drug Screen. Data for the mgt1 strain (AID 153); conditions: S. cerevisiae mgt1 mutant growth inhibition, active compounds read high
Summary of the method: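 Compounds were applied to mgt1 mutant yeast, and growth was then compared against vehicle-treated control cultures to give percent inhibition.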

[5] = NCI Yeast Anticancer Drug Screen. Data for the rad50 strain (AID 155);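 note: 0% = growth of vehicle-only cultures of the same strain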; conditions: S. cerevisiae rad50 strain growth inhibition, active compounds read high
Summary of the method: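 Readout: growth inhibition relative to vehicle-treated cultures. Compound exposure was carried out in a genetically defined yeast strain deficient in DNA damage repair.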

[6] = NCI Yeast Anticancer Drug Screen. Data for the mec2-1 strain (AID 157); conditions: S. cerevisiae mec2-1 strain, active compounds read high
Summary of the method: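 Compounds were applied to mec2-1 yeast cells. Their growth was then compared with that of vehicle-treated cultures to give growth inhibition.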

[7] = NCI Yeast Anticancer Drug Screen. Data for the rad14 strain (AID 159);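 note: 0% = growth of vehicle-treated control cultures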; conditions: S. cerevisiae rad14 strain growth inhibition, active compounds read high
Summary of the method: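 Growth inhibition vs vehicle controls; genetically altered yeast strain (DNA damage repair defect) treated with test compounds.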

[8] = NCI Yeast Anticancer Drug Screen. Data for the sgs1 mgt1 strain (AID 161);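 note: 0% = growth of cultures given vehicle only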; conditions: S. cerevisiae sgs1 mgt1 strain, active compounds read high
Summary of the method: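 This yeast growth screen uses a strain with defined DNA-repair lesions; compound-treated growth is compared with vehicle-treated growth.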

[9] = NCI Yeast Anticancer Drug Screen. Data for the cln2 rad14 strain (AID 165);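 note: 0% = growth equal to vehicle treated cultures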; conditions: S. cerevisiae cln2 rad14 strain, active compounds read high
Summary of the method: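 Strain: cln2 rad14 yeast, altered in cell cycle control and DNA damage repair. Read-out: growth inhibition vs vehicle.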

[10] = NCI Yeast Anticancer Drug Screen. Data for the bub3 strain (AID 167); conditions: S. cerevisiae bub3 mutant strain, active compounds read high
Summary of the method: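 Readout: yeast growth inhibition, expressed relative to vehicle-only wells. The test organism is a mutant strain from a panel with lesions in DNA repair or checkpoint genes.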

[11] = NCI Yeast Anticancer Drug Screen. Data for the wt2 strain (AID 169);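 note: 0% = growth of vehicle-treated yeast cultures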; conditions: S. cerevisiae wt2 strain growth inhibition, active compounds read high
Summary of the method: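 Growth of compound-treated yeast is measured and expressed as inhibition relative to vehicle-only controls.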

[12] = NCI Yeast Anticancer Drug Screen. Data for the mlh1 strain (AID 171);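 note: 0% = growth of vehicle-treated control cultures of the same strain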; conditions: S. cerevisiae mlh1 strain growth inhibition, active compounds read high
Summary of the method: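 Test agents were incubated with yeast bearing a defined DNA damage repair or cell cycle control alteration; values are growth inhibition normalised to vehicle-treated cultures.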

[13] = NCI Yeast Anticancer Drug Screen. Data for the sgs1 strain (AID 173);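 note: 0% = growth of vehicle-only control cultures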; conditions: S. cerevisiae sgs1 mutant, active compounds read high
Summary of the method: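 Strain with an altered DNA repair or cell cycle pathway exposed to compound. Growth then measured. Value = inhibition versus vehicle control.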

[14] = NCI Yeast Anticancer Drug Screen. Data for the mlh1 rad18 strain (AID 175); conditions: S. cerevisiae mlh1 rad18 strain growth inhibition, active compounds read high
Summary of the method: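 A repair-deficient yeast strain is exposed to test compound, and growth is scored relative to vehicle-treated controls.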

[15] = NCI Yeast Anticancer Drug Screen. Data for the rad18 strain (AID 177); conditions: S. cerevisiae rad18 mutant growth inhibition, active compounds read high
Summary of the method: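 DNA-repair-defective yeast; compound treatment; growth inhibition scored against vehicle.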

[16] = NCI Yeast Anticancer Drug Screen. Data for the CLN2oe strain (AID 163);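 note: 0% = growth of vehicle-only control cultures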; conditions: S. cerevisiae CLN2oe strain, active compounds read high
Summary of the method: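 Cells of an engineered yeast line with disturbed cell-cycle regulation are treated with compound. Inhibition of growth is then calculated relative to the vehicle-treated reference.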

[17] = at 5.0 µM (retest, dose inferred, filed as 0.5)
[18] = at 50.0 µM (retest, dose inferred, filed as 5.0)

Measured: growth inhibition

CC[C@@]1(OC(=O)CN(C)C)C(=O)OCc2c1cc1n(c2=O)Cc2cc3c(N)cccc3nc2-1
active: [1]; at 3.7 µM 75% | [1]; at 11.0 µM 88% | [1]; at 33.0 µM 93% | [1]; at 100.0 µM 95% | [3]; at 33.0 µM 77% | [3]; at 100.0 µM 87% | [5]; at 3.7 µM 82% | [5]; [17] 90% | [5]; at 11.0 µM 91% | [5]; at 33.0 µM 94% | [5]; [18] 90% | [5]; at 100.0 µM 95% | [6]; at 33.0 µM 88% | [6]; at 100.0 µM 96% | [14]; at 50.0 µM 73.5%
inactive: [1]; at 1.2 µM 53% | [2]; at 1.2 µM 0% | [2]; at 3.7 µM -2% | [2]; at 11.0 µM -1% | [2]; at 33.0 µM 6% | [2]; at 100.0 µM 25% | [3]; at 1.2 µM 7% | [3]; at 3.7 µM 22% | [3]; at 11.0 µM 55% | [4]; at 1.2 µM -2% | [4]; at 3.7 µM 0% | [4]; at 11.0 µM 2% | [4]; at 33.0 µM 20% | [4]; at 100.0 µM 39% | [5]; at 1.2 µM 68% | [5]; at 50.0 µM -17.9% | [6]; at 1.2 µM 0% | [6]; at 3.7 µM 8% | [6]; [17] 22% | [6]; at 11.0 µM 46% | [6]; [18] 22% | [6]; at 50.0 µM 58.4% | [7]; at 1.2 µM 2% | [7]; at 3.7 µM 0% | [7]; at 11.0 µM 4% | [7]; at 33.0 µM 19% | [7]; at 100.0 µM 51% | [8]; [17] 14% | [8]; [18] 14% | [8]; at 50.0 µM 6.05% | [9]; [17] 17% | [9]; [18] 17% | [9]; at 50.0 µM 31.1% | [10]; at 1.2 µM -14% | [10]; at 3.7 µM -20% | [10]; [17] 6% | [10]; at 11.0 µM -3% | [10]; at 33.0 µM 20% | [10]; [18] 6% | [10]; at 50.0 µM 0.7% | [10]; at 100.0 µM 59% | [11]; at 1.2 µM -2% | [11]; at 3.7 µM 1% | [11]; at 11.0 µM 3% | [11]; at 33.0 µM 13% | [11]; at 100.0 µM 32% | [12]; at 1.2 µM -1% | [12]; at 3.7 µM -2% | [12]; at 11.0 µM 1% | [12]; at 33.0 µM 28% | [12]; at 100.0 µM 55% | [13]; at 1.2 µM 0% | [13]; at 3.7 µM 4% | [13]; at 11.0 µM 17% | [13]; at 33.0 µM 40% | [13]; at 100.0 µM 64% | [14]; [17] 27% | [14]; [18] 27% | [15]; at 1.2 µM -18% | [15]; at 3.7 µM -5% | [15]; at 11.0 µM 5% | [15]; at 33.0 µM 19% | [15]; at 100.0 µM 51%

NNC(=S)Nc1cccc2ccccc12
inactive: [1]; at 1.2 µM -10% | [1]; at 3.7 µM -35% | [1]; at 11.0 µM -29% | [1]; at 33.0 µM 8% | [1]; at 100.0 µM 20% | [2]; at 1.2 µM -21% | [2]; at 3.7 µM -17% | [2]; at 11.0 µM -24% | [2]; at 33.0 µM -7% | [2]; at 100.0 µM 7% | [3]; at 1.2 µM -48% | [3]; at 3.7 µM -52% | [3]; at 11.0 µM -54% | [3]; at 33.0 µM -45% | [3]; at 100.0 µM 4% | [4]; at 1.2 µM -16% | [4]; at 3.7 µM -45% | [4]; at 11.0 µM -23% | [4]; at 33.0 µM -7% | [4]; at 100.0 µM 60% | [5]; at 1.2 µM -31% | [5]; at 3.7 µM -26% | [5]; [17] 45% | [5]; at 11.0 µM -31% | [5]; at 33.0 µM -6% | [5]; [18] 35% | [5]; at 50.0 µM 23.6% | [5]; at 100.0 µM 43% | [6]; at 1.2 µM -16% | [6]; at 3.7 µM -41% | [6]; [17] 60% | [6]; at 11.0 µM -20% | [6]; at 33.0 µM -9% | [6]; at 50.0 µM 23.8% | [6]; at 100.0 µM 12% | [7]; at 1.2 µM -14% | [7]; at 3.7 µM -33% | [7]; at 11.0 µM -50% | [7]; at 33.0 µM -32% | [7]; at 100.0 µM 28% | [8]; [17] -11% | [8]; [18] 54% | [16]; at 1.2 µM 5% | [16]; at 3.7 µM -3% | [16]; at 11.0 µM 2% | [16]; at 33.0 µM 3% | [16]; at 100.0 µM 27% | [9]; [17] 31% | [9]; [18] 67% | [10]; at 1.2 µM -6% | [10]; at 3.7 µM -9% | [10]; [17] 36% | [10]; at 11.0 µM -15% | [10]; at 33.0 µM 13% | [10]; [18] 59% | [10]; at 100.0 µM 55% | [11]; at 1.2 µM -40% | [11]; at 3.7 µM -36% | [11]; at 11.0 µM -33% | [11]; at 33.0 µM -16% | [11]; at 100.0 µM 17% | [12]; at 1.2 µM -37% | [12]; at 3.7 µM -38% | [12]; at 11.0 µM -29% | [12]; at 33.0 µM -13% | [12]; at 100.0 µM 48% | [13]; at 1.2 µM -14% | [13]; at 3.7 µM -33% | [13]; at 11.0 µM -19% | [13]; at 33.0 µM -8% | [13]; at 100.0 µM 37% | [14]; [17] 40% | [14]; [18] 62% | [14]; at 50.0 µM 49.2% | [15]; at 1.2 µM -32% | [15]; at 3.7 µM -39% | [15]; at 11.0 µM -21% | [15]; at 33.0 µM 2% | [15]; at 100.0 µM 18%
active: [6]; [18] 78%

O=C(/C=N/O)Nc1cc(Cl)c(Cl)cc1Cl
inactive: [1]; at 1.2 µM -45% | [1]; at 3.7 µM -47% | [1]; at 11.0 µM -40% | [1]; at 33.0 µM -1% | [1]; at 100.0 µM 62% | [2]; at 1.2 µM -37% | [2]; at 3.7 µM -35% | [2]; at 11.0 µM -36% | [2]; at 33.0 µM -12% | [2]; at 100.0 µM 3% | [3]; at 1.2 µM -17% | [3]; at 3.7 µM 3% | [3]; at 11.0 µM 6% | [3]; at 33.0 µM 51% | [4]; at 1.2 µM -8% | [4]; at 3.7 µM -9% | [4]; at 11.0 µM 34% | [4]; at 33.0 µM 60% | [5]; at 1.2 µM -35% | [5]; at 3.7 µM -21% | [5]; [17] 45% | [5]; at 11.0 µM -33% | [5]; at 33.0 µM 10% | [5]; at 100.0 µM 63% | [6]; at 1.2 µM -34% | [6]; at 3.7 µM -22%
active: [3]; at 100.0 µM 83% | [4]; at 100.0 µM 92% | [5]; [18] 98% | [5]; at 50.0 µM 79.2%

Reference: PubChem BioAssay (NCI)
